Source: PubChem BioAssay (EPA / NIEHS)
Active and inactive are the calls of the source. Rule for the calls, unless noted: active = hit-call score of the fitted dose curve at least 0.9, where 1 is the maximum; inactive = score below 0.9.

Key:
[1] = molecular target: Peroxisome proliferator-activated receptor gamma (Homo sapiens) (UniProt P37231); experiment: OT_PPARg_PPARgSRC1_1440: Odyssey Thera (OT) 24-hour Protein-Complementation Assay for Peroxisome Proliferator-activated Receptor Gamma/ SRC-1 Co-activator (AID 2283388; active = hit-call score of the fitted dose curve at least 0.9, where 1 is the maximum;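 note: nuclear to cytoplasmic ratio of reconstituted Venus YFP fluorescence in fixed imaged cells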)
Peroxisome proliferator-activated receptor gamma (Homo sapiens), sequence (P37231 whole entry, looked up, the tested form may be a part): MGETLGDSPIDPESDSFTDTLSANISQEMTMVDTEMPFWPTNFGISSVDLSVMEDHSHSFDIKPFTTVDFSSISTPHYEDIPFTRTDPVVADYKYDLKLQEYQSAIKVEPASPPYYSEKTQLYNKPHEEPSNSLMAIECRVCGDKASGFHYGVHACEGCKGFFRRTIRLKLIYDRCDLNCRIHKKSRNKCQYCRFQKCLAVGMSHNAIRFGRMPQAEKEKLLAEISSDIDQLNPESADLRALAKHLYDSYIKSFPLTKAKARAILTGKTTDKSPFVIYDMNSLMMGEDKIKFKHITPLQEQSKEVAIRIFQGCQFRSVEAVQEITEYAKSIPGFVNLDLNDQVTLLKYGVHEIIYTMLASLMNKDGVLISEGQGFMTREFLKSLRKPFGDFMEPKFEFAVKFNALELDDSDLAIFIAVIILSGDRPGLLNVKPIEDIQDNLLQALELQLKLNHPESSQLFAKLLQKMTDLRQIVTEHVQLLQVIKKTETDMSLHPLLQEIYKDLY
Summary of the method: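 Protein-fragment complementation between PPARg and coactivator SRC-1 was measured by fluorescence imaging in transiently transfected HEK293T cells after 24 h treatment. Signal was quantified as N/C ratio in the 488 nm channel, with DMSO as negative control.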

[2] = CEETOX_H295R_11DCORT: CeeTox H295R High-throughput Steroidogenesis Assay for 11-Deoxycortisol (11DCORT) (AID 2283432); conditions: actives raise or lower the signal;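 for AC50: 11-deoxycortisol secreted into the medium measured by LC-MS/MS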
Summary of the method: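 Human adrenal H295R cells were prestimulated with 10 uM forskolin for 48 h, then exposed to test chemical (0.1% DMSO final) for 48 h. Medium 11-deoxycortisol was quantified by MTBE extraction and HPLC-MS/MS; bidirectional fitting relative to DMSO.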

[3] = CEETOX_H295R_OHPREG: CeeTox H295R High-throughput Steroidogenesis Assay for OH-Pregnenolone (OHPREG) (AID 2283434); conditions: actives raise or lower the signal
Summary of the method: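 Hormone levels in spent medium were measured by tandem mass spectrometry following liquid-liquid extraction. Cells (H295R) had been forskolin-stimulated (10 uM, 48 h) before a 48 h chemical exposure at 0.1% DMSO, with activity fitted in both directions against DMSO.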

[4] = CEETOX_H295R_ANDR: CeeTox H295R High-throughput Steroidogenesis Assay for Androstenedione (ANDR) (AID 2283436); conditions: actives raise or lower the signal
Summary of the method: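 Read-out is androstenedione secreted into medium, measured by tandem mass spectrometry after liquid-liquid extraction. Cells were H295R, dosed for 48 h per modified OECD 456; activity fitted in both directions relative to DMSO.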

[5] = CEETOX_H295R_CORTIC: CeeTox H295R High-throughput Steroidogenesis Assay for Corticosterone (CORTIC) (AID 2283437); conditions: actives raise or lower the signal;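 note: corticosterone secreted into medium quantified by mass spectrometry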
Summary of the method: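 Corticosterone secreted into medium is measured by reverse-phase HPLC with tandem MS following liquid-liquid extraction. Cells are forskolin-stimulated (10 uM, 48 h) before 48 h test exposure; activity fitted in both directions against DMSO.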

[6] = CEETOX_H295R_CORTISOL: CeeTox H295R High-throughput Steroidogenesis Assay for Cortisol (AID 2283438); conditions: actives raise or lower the signal;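 note: cortisol secreted into medium quantified by LC-MS/MS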
Summary of the method: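 Forskolin 10 uM 48 h prestim → test cmpd in DMSO (0.1% final) 48 h → medium MTBE-extracted → LC-MS/MS cortisol vs 7-pt std curve. Gain/loss of signal fitted vs DMSO. MTT viability in same wells.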

[7] = CEETOX_H295R_DOC: CeeTox H295R High-throughput Steroidogenesis Assay for DOC (AID 2283439); conditions: actives raise or lower the signal
Summary of the method: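 Readout: 11-deoxycorticosterone in culture medium by reverse-phase C18 HPLC with ESI+ tandem MS after MTBE extraction. Cells: H295R, forskolin-primed (10 uM, 48 h), chemical-treated 48 h; DMSO 0.1% final. Activity fitted bidirectionally versus DMSO.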

[8] = CEETOX_H295R_PROG: CeeTox H295R High-throughput Steroidogenesis Assay for Progesterone (PROG) (AID 2283442); conditions: actives raise or lower the signal;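 for AC50: human H295R adrenal cells primed with 10 µM forskolin before dosing; progesterone secreted into medium by H295R cells measured by HPLC-MS/MS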
Summary of the method: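 Steps: seed H295R cells and let them adhere overnight; prime 48 h with 10 uM forskolin; dose with compound in DMSO at 0.1% final for 48 h; extract medium steroids with MTBE; measure progesterone by LC-MS/MS. MTT viability was run in the same wells.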

[9] = CEETOX_H295R_ESTRADIOL: CeeTox H295R High-throughput Steroidogenesis Assay for Estradiol (AID 2283440); conditions: actives raise or lower the signal;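 note: estradiol secreted into medium quantified by LC-MS/MS after dansyl derivatisation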
Summary of the method: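 Estradiol secreted into the medium was measured by tandem mass spectrometry after liquid-liquid extraction and dansylation. Human H295R cells had been forskolin-primed (10 uM, 48 h) before a 48 h chemical exposure with 0.1% DMSO.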

[10] = CEETOX_H295R_ESTRONE: CeeTox H295R High-throughput Steroidogenesis Assay for Estrone (AID 2283441); conditions: actives raise or lower the signal;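 note: estrone secreted into medium measured by LC-MS/MS after dansyl derivatization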
Summary of the method: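 H295R cells prestimulated 48 h with 10 uM forskolin, then exposed 48 h to chemicals in 0.1% DMSO final; estrone in medium extracted with MTBE, dansyl-derivatized, quantified by HPLC-MS/MS; bidirectional fitting versus DMSO, viability by MTT.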

Measured: AC50

Cc1ccc(O)cc1
inactive: [1] | [2] | [3] | [4] | [5] | [6] | [7] | [8]

COc1ccc(-n2nc(C(F)F)cc2-c2ccc(S(C)=O)cc2)cc1 (configuration not stated)
inactive: [1] | [2] | [3] | [5] | [6] | [7] | [8]

Fc1ccccc1[C@@H](F)COC1CCC(Nc2ncnc3[nH]ncc23)CC1 (some centres not stated)
active: [2] 5 µM | [3] 5 µM | [5] 1.41 µM | [6] 5 µM
inactive: [1] | [4] | [7] | [8]

CNS(=O)(=O)c1cc(C(=O)N2CCC(CCN3C4CCC3CC(n3c(C)nc5ccccc53)C4)(c3cccc(F)c3)CC2)c(Cl)cc1F (configuration not stated)
inactive: [1] | [3] | [8]
active: [4] 3.6 µM

CC(C)=CCCC(C)=CC=O
inactive: [1] | [2] | [3] | [8]
active: [5] 78.6 µM | [6] 75 µM

O=c1[nH]c2ccc(S(=O)CCN3CCC(Cc4ccc(F)cc4)CC3)cc2o1 (configuration not stated)
inactive: [1] | [7] | [9] | [10] | [8]
active: [2] 5.59 µM | [3] 3.63 µM | [5] 1.56 µM | [6] 6.88 µM

CCOC(=O)c1ccc(C2CCC(NC[C@H](O)COc3ccc(O)c(NS(C)(=O)=O)c3)CC2)cc1 (some centres not stated)
active: [2] 2.78 µM | [3] 2.95 µM | [5] 9.35 µM | [7] 2.84 µM | [8] 2.61 µM
inactive: [1] | [6]

COc1ccc(/C=C/S(=O)(=O)NC(=O)c2ccc(C)cc2Cl)cc1
active: [1] 60.6 µM
inactive: [2] | [3] | [5] | [6] | [7] | [8]

CC(C)(O)c1coc(S(=O)(=O)NC(=O)Nc2c3c(cc4c2CCC4)CCC3)c1
inactive: [1] | [2] | [3] | [5] | [6]
active: [7] 25.2 µM | [8] 19.4 µM

COC(=O)c1c(Cl)c(Cl)c(C(=O)OC)c(Cl)c1Cl
active: [5] 16.1 µM | [7] 50 µM | [9] 27.4 µM
inactive: [1] | [2] | [3] | [6] | [10] | [8]

CC(C)CC(C)(O)C#CC(C)(O)CC(C)C (configuration not stated)
active: [2] 68.2 µM
inactive: [1] | [3] | [5] | [6] | [7] | [8]

COc1cccc(-c2ccc(/C=C\CN3CCCCCC3)cc2Cl)c1
inactive: [1] | [2] | [3] | [5] | [6] | [7] | [9] | [10] | [8]

CC[C@H]1CC[C@H](NCc2cc3c(cc2OC)[C@H]2C[C@H]2C(=O)N3C)[C@H](c2ccccc2)N1
active: [9] 6.19 µM | [10] 7.37 µM
inactive: [1] | [2] | [3] | [5] | [6] | [7] | [8]
